# Experimental data reported in PubChem BioAssay (NCI).
# Compounds without any hit were thinned out: in the full panel of roughly 83,000, 20% have a hit.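 Plates (96-well) were seeded with cells, treated with compound at one concentration, and incubated for 48 hours before percent growth was determined.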 Unmarked numbers belong to inactive results. Calls of active or inactive are those of the source. How the source made its calls: active means growth percent below 10; inactive means the rest.
# Key:
# Experiment in all cases: NCI-60 one-dose screen, 48 h (100 = growth as untreated, 0 = no growth, -100 = all killed)
# Settings in all cases: 10 µM unless noted
# HCT-15 colon = system: HCT-15 colon
# HT29 colon = system: HT29 colon
# SNB-75 CNS = system: SNB-75 CNS
# SNB-19 CNS = system: SNB-19 CNS
# U251 CNS = system: U251 CNS
# PC-3 prostate = system: PC-3 prostate
# SK-MEL-5 melanoma = system: SK-MEL-5 melanoma
# UACC-62 melanoma = system: UACC-62 melanoma
# LOX IMVI melanoma = system: LOX IMVI melanoma
# SK-MEL-28 melanoma = system: SK-MEL-28 melanoma
# SK-MEL-2 melanoma = system: SK-MEL-2 melanoma
# EKVX NSCLC = system: EKVX NSCLC
# SN12C renal = system: SN12C renal
# UO-31 renal = system: UO-31 renal
# TK-10 renal = system: TK-10 renal
# ACHN renal = system: ACHN renal
# CAKI-1 renal = system: CAKI-1 renal
# A498 renal = system: A498 renal
# MOLT-4 leukemia = system: MOLT-4 leukemia
# CCRF-CEM leukemia = system: CCRF-CEM leukemia
SMILES,growth (HCT-15 colon),growth (HT29 colon),growth (SNB-75 CNS),growth (SNB-19 CNS),growth (U251 CNS),growth (PC-3 prostate),growth (SK-MEL-5 melanoma),growth (UACC-62 melanoma),growth (LOX IMVI melanoma),growth (SK-MEL-28 melanoma),growth (SK-MEL-2 melanoma),growth (EKVX NSCLC),growth (SN12C renal),growth (UO-31 renal),growth (TK-10 renal),growth (ACHN renal),growth (CAKI-1 renal),growth (A498 renal),growth (MOLT-4 leukemia),growth (CCRF-CEM leukemia)
COc1cc(-c2nn(C(C)(C)C)cc2-c2ccnc(NCCCNS(=O)(=O)c3ccccc3)n2)ccc1Cl,60.1%,70.3%,49.1%,97.2%,91.7%,54.8%,72.7%,78.4%,62.7%,93%,89.6%,36.5%,52%,39.4%,66%,77.2%,27%,31.2%,59.6%,
Nc1nc(Nc2ccccc2SSc2ccccc2Nc2nc(N)nc(-c3ccccc3)n2)nc(-c2ccccc2)n1,48.5%,111%,55.7%,74.5%,-22.7% (active),42.9%,89.2%,76.3%,-34.3% (active),93.9%,106%,47.1%,77.8%,-12.6% (active),101%,55.8%,25.2%,78.7%,50.7%,
Cn1ccnc1C(=O)/C=C/c1ccc(CNC(=O)c2c(F)c(F)c(F)c(F)c2F)cc1,11.8%,14.7%,96.3%,42.2%,45.6%,35.2%,75.7%,54.9%,-66.4% (active),90.8%,99.4%,93.2%,44.5%,79.7%,79.2%,47.9%,76%,83.3%,23%,
O=C1[C@@H]2Cc3c([nH]c4ccccc34)[C@H](c3c(Cl)cccc3Cl)N2C(=O)CN1C1CCN(CC2CCCCC2)CC1,7% (active),5.63% (active),103%,71.5%,42.8%,20.6%,50.4%,79.5%,-81.1% (active),93.9%,105%,90.7%,61.4%,69.7%,139%,51.3%,76.7%,87.1%,19.5%,
CC(=O)Nc1cccc(Nc2nc(N[C@@H](C)c3ccccc3)c3ccccc3n2)c1,10.4%,4.28% (active),-19.3% (active),20.6%,14.3%,21.3%,-5.52% (active),28.6%,-70.2% (active),42.3%,38.2%,24%,33.4%,19.2%,54.1%,28.6%,18.5%,-33.5% (active),-17% (active),
CS(=O)(=O)Nc1cc(-c2ccc3ncc(C#N)c(NCc4ccccc4)c3c2)cnc1Cl,8.19% (active),6.89% (active),-36.7% (active),7.25% (active),11.1%,-7.11% (active),-95.3% (active),-28% (active),-32.6% (active),-7.57% (active),-42.2% (active),-20.1% (active),7.64% (active),1.63% (active),-25.2% (active),5.99% (active),-27.7% (active),-57.2% (active),-25.6% (active),
CC(C)(O)c1cncc(-c2ccc3ncnc(NCc4ccccc4)c3c2)c1,103%,96.7%,31%,91.8%,109%,84.1%,87.6%,84.3%,57.2%,88%,107%,32.7%,57.6%,37.1%,42.8%,66.4%,42.6%,5.8% (active),98.6%,
COc1cc(/C=C2\C(=O)Nc3ccccc32)ccc1OCc1ccc(Cl)cc1,93.9%,109%,104%,97.1%,107%,94.8%,103%,87.6%,99.8%,92.9%,105%,95.3%,103%,81.3%,136%,92.7%,,115%,93.9%,94.9%
CS(=O)(=O)Nc1cc(-c2ccc3ncc(C#N)c(N[C@H](CO)c4ccccc4)c3c2)cnc1Cl,36.7%,74.3%,36%,41.7%,36.1%,32.7%,-77.3% (active),13.7%,26.9%,35.2%,10.3%,66.9%,31.1%,43.4%,34.8%,81.4%,33.3%,7.35% (active),14.7%,
COc1cc(-c2nn(C(C)(C)C)cc2-c2ccnc(NCCCNS(=O)(=O)c3ccc(F)cc3)n2)ccc1Cl,59.7%,73.2%,48.1%,92.9%,89.3%,51.5%,85%,72.2%,74.8%,89.8%,86.9%,39%,52.5%,42.3%,68.8%,83.6%,25%,51.9%,49.5%,
Oc1[nH]c2ccccc2c1Nn1c(N=N/C=c2/ccc3c(c2)C=NN=3)n[nH]c1=S,115%,19.4%,66.7%,98.9%,111%,97.4%,92%,98.9%,97.6%,115%,104%,64.2%,93.9%,74.8%,165%,96.8%,82.8%,82.9%,103%,
COc1ccccc1C(=O)Nc1cccc2c1C(=O)C(=O)C=C2,93.6%,62.5%,70%,106%,107%,89.8%,93.2%,105%,63.1%,108%,109%,72.2%,90.9%,59.2%,116%,101%,76.4%,38.4%,36.8%,
COc1cccc(/C=C(/C)c2ccc3cccc(OC)c3[o+]2)c1O,98%,114%,92.4%,95.6%,108%,87.3%,102%,80.3%,127%,98.9%,106%,89.6%,97.3%,88.8%,116%,95.4%,,84%,92%,104%
COc1cc(-c2nn(C(C)(C)C)cc2-c2ccnc(NCCCNS(=O)(=O)c3ccc(Cl)cc3)n2)ccc1Cl,51.5%,49.4%,41.7%,87.1%,77.3%,30.5%,77%,61.7%,65.4%,84.2%,82.5%,31.3%,46%,32.7%,66.1%,64.1%,17.7%,49.4%,31%,
C=C(C)[C@@H]1CC[C@]2(C(=O)NCCCCCN(CCC#N)CCC#N)CC[C@]3(C)[C@H](CC[C@@H]4[C@@]5(C)CCC(=O)C(C)(C)[C@@H]5CC[C@]43C)[C@@H]12,105%,108%,62.1%,107%,115%,92.3%,99.5%,84%,87.8%,108%,106%,75.2%,89.3%,71.6%,74.7%,98.7%,61.1%,48.9%,92%,
COc1ccccc1NC1=C(Cl)C(=O)c2nc(C)ccc2C1=O,-47% (active),75%,105%,38.9%,62.8%,27.4%,-93.3% (active),-45.8% (active),-73% (active),14.1%,78.8%,28.5%,-49.5% (active),-65.7% (active),148%,-99.9% (active),,71.8%,-39% (active),-4.94% (active)
